Tau fluor counter: Counterscreen qHTS for Inhibitors of Tau Fibril Formation, Fluorescence Polarization | tau K18 P301L Alexa594 fluorescence, heparin fibrillization | Potency, µM (series often up to 57.7 µM), for the others: top-dose activity change, negative = decrease | 280,000 tested, 0.93% active; further: nearly all actives have a fitted effect of over 55% in size
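Human K18 P301L tau (15 uM unlabeled plus 0.24 uM Alexa 594-labeled, final) in 100 mM sodium acetate pH 7 was mixed with compound and 20 uM heparin and incubated 6 hr at 37 C.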
TRb-SRC2 inh: qHTS for Inhibitors of the Interaction of Thyroid Hormone Receptor and Steroid Receptor Coregulator 2. Potency, µM (highest dose often 106 µM), without a hit: at the top dose activity change, negative = inhibition, hits mostly inhibitors. Thyroid hormone receptor beta (Homo sapiens), P10828. 280,000 tested, 0.065% active. TRbeta-SRC2 peptide binding, fluorescence polarization; receptor liganded with 1 µM T3;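 further: plate controls were bound peptide for no effect and peptide without receptor for full effect; nearly all actives have a fitted effect of over 50% in size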
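Read-out is fluorescence polarization (555 nm excitation, 632 nm emission) of a Texas Red SRC2 coactivator peptide; loss of signal reflects blocked binding to human TRb ligand-binding domain in the presence of 1 uM T3.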
TexasRed fluor: Total Fluorescence Counterscreen for Inhibitors of the Interaction of Thyroid Hormone Receptor and Steroid Receptor Coregulator 2 | TRb/SRC2 Texas Red total fluorescence interference | Potency, µM (doses to about 106 µM), inactives show at the top dose fluorescence change, negative = quenching | 280,000 tested, 0.29% active | AID 1479, 2009; active means well fitted curve in either direction with a large enough effect; inconclusive means small, poorly fitted or top-dose-only effect
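Human TRb ligand-binding domain at 0.6 uM with 20 nM Texas Red SRC2 peptide in Tris buffer containing 1 uM T3 and 5% DMSO, incubated with compound 5 h at ambient temperature. Total fluorescence (555/632 nm) calculated as parallel + 2 × perpendicular.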
JMJD2E inh: qHTS Assay for Inhibitors of Human Jumonji Domain Containing 2E (JMJD2E). Lysine-specific demethylase 4E (Homo sapiens), B2RXH2. JMJD2E catalytic domain, FDH-coupled NADH fluorescence (FDH is formaldehyde dehydrogenase). Potency, µM (doses to about 57.1 µM), for the others: at the top dose activity change, negative = inhibition, usual class: inhibitors. 230,000 tested, 1.6% active; active means well fitted inhibition curve with a large enough effect, not every such curve was filed as active; inconclusive means small, poorly fitted or top-dose-only effect, or another doubt; inactive means no such curve, though single readings can be large or run the other way;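 further: 0% = wells with enzyme and -100% = buffer wells without enzyme; nearly all actives have a fitted effect of over 50% in size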
Target sequence (B2RXH2 1-337 limits assumed): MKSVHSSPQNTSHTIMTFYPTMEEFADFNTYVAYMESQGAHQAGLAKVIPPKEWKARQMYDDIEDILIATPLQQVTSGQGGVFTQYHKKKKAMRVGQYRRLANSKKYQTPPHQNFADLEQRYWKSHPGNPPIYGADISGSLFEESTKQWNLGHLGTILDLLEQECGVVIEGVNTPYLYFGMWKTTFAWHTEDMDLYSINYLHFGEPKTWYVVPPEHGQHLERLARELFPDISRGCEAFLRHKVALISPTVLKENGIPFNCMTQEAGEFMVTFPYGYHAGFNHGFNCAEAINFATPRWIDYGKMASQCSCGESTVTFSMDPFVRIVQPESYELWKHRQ
Tau fibril FP: qHTS for Inhibitors of Tau Fibril Formation, Fluorescence Polarization | AID 1468, 2008 | 280,000 tested, 0.39% active | K18 P301L tau heparin fibrillization, Alexa594 FP, 6 h | Microtubule-associated protein tau (Homo sapiens), P10636 | Potency, µM (doses to about 57.7 µM), inactives show at the top dose activity, negative = inhibition, usual class: inhibitors; further: nearly all actives have a fitted effect of over 55% in size
Target sequence (P10636 561-689 P618L limits assumed): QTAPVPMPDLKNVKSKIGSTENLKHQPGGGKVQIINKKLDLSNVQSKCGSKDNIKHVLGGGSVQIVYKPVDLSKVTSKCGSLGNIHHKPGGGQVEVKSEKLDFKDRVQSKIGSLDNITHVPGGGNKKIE
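Recombinant K18 P301L […], labeled with Alexa 594 at 0.24 uM over 15 uM unlabeled; heparin inducer 20 uM final; 37 C, 6 hr; FP endpoint.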
Tau fibril ThT: qHTS for Inhibitors of Tau Fibril Formation, Thioflavin T Binding; Microtubule-associated protein tau (Homo sapiens), P10636; recombinant tau K18 P301L, heparin-induced fibrillization, ThT fluorescence; Potency, µM (titrated, usually from 57.4 µM), for the others: at the highest dose activity, negative = inhibition, hits mostly inhibitors; 270,000 tested, 2.1% active; AID 1460, 2008; further: nearly all actives have a fitted effect of over 55% in size
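Fibril formation assay: tau K18 P301L at 15 uM with trace Alexa 594 label, heparin inducer 20 uM, pH 7 sodium acetate buffer, 37 C for 6 hr; endpoint ThT signal.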
Numbers without * were called inactive; u = inconclusive; x = not tested or not shown; [ ] = dose if it differs, or a comment. The list is not random: actives were taken first. Their share in the collection is about 3.5%. Unless noted, the call rests on the fitted dose curve; in most records, active means well fitted curve in the direction sought with a large enough effect; inconclusive means small, poorly fitted or top-dose-only effect, or another doubt; inactive means no such curve, though single readings can be large; an effect the other way counts as inactive or inconclusive. Unless noted, on the % scale 0 is the no-effect control and ±100 the full control effect; potency means the concentration at half of the fitted maximal effect.

SMILES	Tau fluor counter	TRb-SRC2 inh	TexasRed fluor	JMJD2E inh	Tau fibril FP	Tau fibril ThT
O=C(c1ccco1)N1CCN(S(=O)(=O)c2ccc3c(c2)OCCO3)CC1	-7%	-4%	-3%	1%	0%	-7%
CCCC(C)c1nnc(NC(=O)CN2C(=O)c3ccccc3C2=O)s1 (configuration not stated)	-7%	1%	0%	-14%	-2%	-3%
COc1ccc(Nc2cc(C(=O)NCCCN(C)Cc3ccccc3)c3ccccc3n2)cc1	13µM*[quencher]	3%	-31%	x	u	u
CC1CCCCN1S(=O)(=O)c1cccc(S(=O)(=O)N2CCOCC2)c1 (configuration not stated)	5%	2%	-1%	-3%	-2%	x
S=c1[nH]cc(-c2ccccc2)[nH]1	1%	-3%	-10%	u	1%	-2%
Nc1cccc2c1C(=O)N(C(=O)c1ccco1)C2=O	-1%	-3%	-1%	u	-1%	-13%
Cc1ccccc1-n1c(SCC(=O)c2ccccc2)nnc1-c1ccc(F)cc1	6%	-28%	u	x	10%	0%
COCCCn1c(N)c(-c2nc3ccccc3n2C)c2nc3ccccc3nc21	16µM*[quencher]	5%	-9%	-20%	u	18µM*
CC(C)(C)OC(=O)N1CCCC1C(=O)N1CCCC1C(=O)N1CCCC1C(=O)O (configuration not stated)	1%	5%	0%	4%	0%	-1%
CCOCCCNC(=O)c1ccc(-n2c(-c3ccccc3)cc3c2CCC(C)C3)cc1 (configuration not stated)	u	7%	-11%	x	5µM*	10%
Cc1ccc(Cl)cc1N1CCN(CCNC(=O)Nc2ccc(Cl)cc2)CC1	u	-8%	-1%	x	13µM*	-1%
COc1cc(OC)c(OC)cc1CN(C)CCc1ccccn1	-2%	-1%	-2%	u	2%	-4%
Cc1ccc(N=c2c([N+](=O)[O-])nn(-c3ccc(Cl)cc3)n2O)cc1C	u	-9%	-3%	-14%	-3%	13µM*
COc1ccc(-c2cc(=O)n(-c3nc4ccccc4[nH]3)[nH]2)cc1	u	-6%	-9%	u	-17%	32µM*
Nc1c(C(=O)Nc2ccc(Cl)cc2F)sc2nc(-c3cccs3)ccc12	2.2µM*[quencher]	-1%	-2%	x	-12%	u
CC(C)c1ccc(Nc2nc3c(S(=O)(=O)c4ccc(Br)cc4)nnn3c3ccsc23)cc1	u	-4%	1%	x	u	7%
CN(C)c1ccc(NC(=O)Cn2c(=O)n(Cc3ccccc3)c(=O)c3ccccc32)cc1	18µM*[quencher]	-14%	-2%	-2%	4%	u
CCc1ccc(NC(=O)C(=O)NCC(c2cccnc2)N2CCN(C)CC2)cc1 (configuration not stated)	-18%	-20%	-82%	x	10%	u
Cc1[nH]n(-c2ccccc2)c(=O)c1/C=N/N1CCOCC1	-6%	-1%	-3%	-6%	-1%	-11%
O=C(C1CCN(S(=O)(=O)c2cccc3cccnc23)CC1)N1CCN(C2CCCC2)CC1	2%	4%	1%	2%	10%	-1%
Cn1nc(C(F)(F)F)c(C(=O)Nc2ccc(F)cc2)c1Cl	-1%	1%	0%	-3%	0%	-6%
CN1CCN(CCC(=O)Nc2ccc(Cl)cc2)CC1	-16%	0%	0%	x	-1%	-14%
COc1cccc(CN2C(=O)N(C(C)C)C(N(O)C(=O)NC(C)C)C2(C)C)c1OC (configuration not stated)	-4%	1%	-1%	6%	5%	1%
CN1C(=O)c2c(sc3c2CCCC3)NC1c1ccccc1O (configuration not stated)	u	3%	1%	u	-11%	u
COc1ccccc1/C=C/C(=O)OCC(=O)NCCC1=CCCCC1	-9%	-2%	-3%	-11%	-6%	-3%
SMILES	Tau fluor counter	TRb-SRC2 inh	TexasRed fluor	JMJD2E inh	Tau fibril FP	Tau fibril ThT
COc1ccccc1-n1c(=O)c(C#N)c(-c2ccc([N+](=O)[O-])cc2)c2cc(C(=O)c3cc(F)ccc3O)cnc21	-27%	-1%	1%	3%	14%	-7%
O=C1c2cccc3c(Nc4ccccc4Cl)c([N+](=O)[O-])cc(c23)C(=O)N1CCO	u	-13%	3%	-2%	18%	11µM*
N#Cc1c(-c2ccco2)nc(SCc2ccc(F)cc2)[nH]c1=O	2%	-3%	1%	-4%	14%	6%
Cc1cc(C)n(-c2nc3ccccc3nc2Nc2ccc(N(C)C)cc2)n1	18µM*[quencher]	9%	-1%	x	u	u
O=C(Cn1cc(S(=O)(=O)Cc2cccc(Cl)c2)c2ccccc21)Nc1ccc(F)c(Cl)c1	-29%	-3%	u	x	u	9%
Cc1cc(C)c(C#N)c(SCc2cc3c(cc2Cl)OCO3)n1	-23%	8%	-5%	-12%	u	0%
COc1ccc(N2C3=C(CC4=C2CC(C)(C)CC4=O)C(=O)CC(C)(C)C3)cc1	-22%	-6%	2%	u	u	20µM*
O=[N+]([O-])c1ccc(N2CCCC2)cc1NC1CC1	-17%	1%	-1%	6%	-6%	14µM*
O=C(CN1c2ccccc2Sc2ccccc21)NNC(=O)Nc1ccc(Cl)cc1	5.6µM*[quencher]	1%	-7%	8%	11%	x
O=[N+]([O-])c1ccc(/C=N/Nc2nc(N3CCCCC3)nc(N3CCCCC3)n2)cc1	u	-4%	-3%	1%	11%	u
CC(=O)OC1=Cc2c(ccc3ccc(=O)oc23)OC1(C)C	-11%	-8%	4%	u	-1%	-16%
COc1ccc2cc(C(c3nnnn3C(C)(C)C)N3CCc4ccccc4C3)c(=O)[nH]c2c1 (configuration not stated)	-13%	-5%	-2%	u	-4%	u
Oc1ccc(-c2cn3c(n2)SCC3)cc1	-12%	6%	-3%	-2%	-2%	u
CC(C)C[C@H](NC(=O)c1nc[nH]c1C(=O)N[C@@H](CC(C)C)C(=O)OC(C)(C)C)C(=O)OC(C)(C)C	-22%	4%	-3%	12%	-13%	-12%
CN(C)c1ccc(-c2nc3ccccn3c2/N=C/c2ccc(Br)cc2)cc1	u	1%	-2%	-6%	u	14µM*

Source: PubChem (National Center for Advancing Translational Sciences (NCATS))
